Screening data (PubChem)
An excerpt weighted towards active compounds, which were near 3.2% of everything screened.
Nrf2 activator: qHTS of Nrf2 Activators; AREc32 ARE-luciferase reporter (MCF7-derived line), luminescence, 24 h; 410,000 tested, 0.31% active; Potency, µM (top dose mostly 46.1 µM), without a hit: at the highest dose activation, most hits filed as activators; AID 624171, 2012; note: potency is the fitted concentration of half-maximal effect; % of control where 0% means no effect; nearly all actives have a fitted effect of over 65% in size
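AREc32_Fluc, 1000 cells/well, OPTI-MEM + 5% FBS, o/n 37 deg C 5% CO2; 23 nL cpd by pin tool, 24 hr; Steady-Glo 30 min RT, luminescence.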
Nrf2 block: Nrf2 qHTS screen for inhibitors; A549 ARE-Fluc reporter, luciferase luminescence, 18-24 h; Potency, µM (top dose mostly 46 µM), without a hit: top-dose activity change, negative = inhibition, actives largely listed as inhibitors; 360,000 tested, 2.1% active; AID 504444, 2011; note: potency is the fitted concentration of half-maximal effect; % is set by controls: 0 for no effect and ±100 for the full control effect; nearly all actives have a fitted effect of over 60% in size
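Reporter: ARE-Fluc in A549. Exposure: 18-24 h, 37 °C, 5% CO2, 5% FBS OPTI-MEM. Readouts: fluorescent cytotoxicity (CellTiter-Fluor), then luminescent Nrf2 signal after BugLite.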
A549 tox: Nrf2 qHTS screen for inhibitors: counterscreen for cytotoxicity | Potency, µM (doses to about 46 µM), for inactives: top-dose activity change, negative = cytotoxicity, hits mostly inhibitors | 390,000 tested, 0.16% active | A549 ARE-Fluc cells, CellTiter-Fluor viability, 18-24 h; note: potency is the fitted concentration of half-maximal effect; % is set by controls: 0 for no effect and ±100 for the full control effect
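A549 ARE_Fluc cells in 5% FBS OPTI-MEM were exposed to compounds in concentration-response for 18-24 h at 37 deg C. Viability was read by CellTiter-Fluor fluorescence (Ex 405/Em 525) after 30 min, before the luciferase read.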
BRCA1 expr up: qHTS Assay to Identify Small Molecule Activators of BRCA1 Expression; MCF7-BRCA1-FFLuc reporter, luminescence, 48 h; response scale: scaled: vehicle 0%, 10 µM genistein 100%; Potency, µM (titrated, usually from 46.1 µM), without a hit: top-dose activation, hits mostly activators; 380,000 tested, 1.1% active; AID 624202, 2012; note: potency is the fitted concentration of half-maximal effect; nearly all actives have a fitted effect of over 80% in size
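Compounds are tested at multiple concentrations on MCF7 BRCA1-luciferase reporter cells seeded at 2000 per well; after 48 h, a single luminescence end-point is taken and curves fitted to the normalized data.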
IL2 activator: qHTS of IL-2 Activators; 360,000 tested, 0.065% active; activation, % (series mostly up to about 46 µM); IL-2 activation reporter assay, cell-based qHTS; stimulated with anti-CD3/CD4/CD28 beads; in transgenic mouse T cells; AID 652025, 2013; in the data active = activation above about 50%; inconclusive = mostly about 30% to 49%; note: 0% is about no effect
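Using fluorescent plate cytometry, EGFP and DsRed are detected in transgenic mouse T cells stimulated 18 h at 37 degrees C with antibody-coated beads after 60 min compound pretreatment.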
p53 reactivation: qHTS assay for re-activators of p53 using a Luc reporter. H1299 p53-A138V BP100-luciferase reporter, luminescence, 24 h. Potency, µM (series often up to 92.2 µM), for the others: at the highest dose activity change, positive = activation, most hits filed as activators. 320,000 tested, 0.063% active; note: potency is the fitted concentration of half-maximal effect; % of control where 0% means no effect; nearly all actives have a fitted effect of over 45% in size
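H1299 (p53-null), stable ts p53-A138V + BP100-Luc; 1000 cells/well, Opti-MEM/10% FBS; cpd 4 pt, 1:5; 24 h, 37 deg C, 5% CO2; detection reagent 10 min RT; luminescence.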
* = called active by the depositor; ? = inconclusive; / = not tested or not shown. Unless noted, calls come from the whole dose curve; as a rule, active = well fitted curve in the direction sought with a large enough effect; inconclusive = small, poorly fitted or top-dose-only effect, or another doubt; inactive = no such curve, though single readings can be large; an effect the other way counts as inactive or inconclusive.

SMILES | Nrf2 activator | Nrf2 block | A549 tox | BRCA1 expr up | IL2 activator | p53 reactivation
CC(C)CC(=O)NC(=S)Nc1nc(-c2cccc3ccccc23)cs1 | 4.0% | 25.9µM* | ? | -45.7% | 1.3 | -0.6%
COc1cccc(CNC(=O)c2cc(S(=O)(=O)N3CCCCC3)cn2C)c1 | -0.2% | / | 5.7% | -8.5% | / | /
CCCOc1ccc(CNC(=O)Cc2cccs2)cc1 | 0.7% | ? | -4.6% | 7.94µM* | -1.2 | ?
CCOC(=O)c1c(C)oc2nc(C)nc(NCCc3ccc(Cl)cc3)c12 | 0.4% | -25.3% | 13.7% | / | / | /
Cc1nc(-c2ccc(NC(=O)CC(C)C)cc2)cs1 | 0.1% | ? | 1.4% | 2.24µM* | -2.1 | ?
CC(=O)NC1CCCC1C#N (stereo unspecified) | / | / | / | 5.3% | / | /
NC(=S)n1[nH]c(-c2ccc([N+](=O)[O-])cc2)c(N=Nc2ccc(O)cc2)c1=O | 2.6% | ? | -9.5% | -1.9% | 0.3 | 0.6%
Cc1c(C(=O)N2CCC(C)CC2)c(S(=O)(=O)NCc2ccccc2)c(C)n1C | 0.6% | / | -5.7% | / | / | /
COc1ccc(N(CC(=O)Nc2cc(C)ccc2OC)S(=O)(=O)c2c(C)noc2C)cc1 | 0.2% | 8.2µM* | ? | -91.4% | -3.0 | -13.5%
O=C(c1ccccc1)[C@@H]1[C@@H]2C(=O)N(c3ccc(F)cc3)C(=O)[C@@H]2C2CCCN21 (stereo partly specified) | 10µM* | 3.8% | 19.4% | -71.2% | -0.2 | -9.6%
CCOc1ccccc1N=C1SC(CC(=O)Nc2ccc(OC)cc2OC)C(=O)N1CCC1=CCCCC1 (stereo unspecified) | 0.0% | -22.8% | 1.1% | -40.5% | -2.8 | -2.0%
Cc1nn2c(=O)cc(COC(=O)c3cccc(NC(=O)c4ccc(C(C)(C)C)cc4)c3)nc2s1 | -1.1% | / | -28.1% | / | / | /
COc1ccccc1CC(=O)Nc1nc(-c2ccc(F)c(F)c2)cs1 | 4.2% | 23.1µM* | -4.0% | -1.7% | -2.0 | 6.0%
O=C(Nc1ccccc1F)C(=O)Nc1cccc2ccccc12 | 9.7% | ? | 1.9% | 61.0% | -0.2 | /
O=C(COC(=O)c1cc([N+](=O)[O-])ccc1N1CCOCC1)c1ccc(Br)cc1 | 3.6% | 25.9µM* | ? | -45.3% | 2.7 | 0.5%
CC(C)C(=O)N1CCN(c2nc(-c3ccccc3)c3c(c2C#N)CCCC3)CC1 | 3.2% | 11.6µM* | ? | -57.1% | -3.5 | 2.6%
O=S(=O)(c1cc(C(F)(F)F)ccc1Cl)N1CCCCCC1 | 0.1% | -2.4% | -5.4% | 19.7% | -2.3 | 3.0%
CCC(C(=O)NCCc1ccc(OC)c(OC)c1)n1nc(C)c2sc3ccccc3c2c1=O (stereo unspecified) | 0.0% | ? | -11.7% | / | / | /
CCOCCn1ccc2c(OCC(=O)Nc3ccc(OC)c(OC)c3)cccc2c1=O | -0.2% | 11.6µM* | -18.1% | -14.4% | -0.5 | -3.2%
Cc1ccc(OCc2nnc(SCc3ccc(C#N)cc3)n2-c2ccc(C)cc2)cc1 | 5.3% | 18.4µM* | ? | -21.0% | -3.7 | -2.8%
O=C(Nc1cccc(C(F)(F)F)c1)Nc1ccc(N2CCCC2)c(S(=O)(=O)Nc2ccccc2Cl)c1 | 0.2% | 3.26µM* | ? | -89.8% | 7.4 | 4.3%
O=C(COc1ccc2c3c(c(=O)oc2c1)CCCC3)N1CCN(c2ccc(F)cc2)CC1 | 0.0% | 0.2% | 10.1% | 7.8% | -1.1 | -1.7%
CCc1cnc2c(c1SCC(=O)Nc1ccc(C)cc1C)c(=O)n(C)c(=O)n2C | -0.7% | / | 5.6% | / | / | /
Cc1ccccc1OCc1nnc(SCC(=O)Nc2ccc3nc(SCC(=O)NC(C)(C)C)sc3c2)n1C | 3.2% | ? | -14.4% | -84.2% | 0.1 | -3.8%
CCCNc1nc2c(c(=O)n(C)c(=O)n2C)n1Cc1ccc(F)cc1 | 0.5% | 14.6µM* | -15.6% | -32.9% | -4.1 | -9.5%
SMILES | Nrf2 activator | Nrf2 block | A549 tox | BRCA1 expr up | IL2 activator | p53 reactivation
COc1ccsc1NC(=O)OCc1ccc(Cl)cc1 | -0.2% | 2.5% | 0.2% | 12.6µM* | -1.7 | 9.6%
COC(=O)c1c(NC(=O)c2c(OC)cccc2OC)sc2c1C(C(=O)OC)CC2 (stereo unspecified) | 4.4% | 13µM* | ? | -32.8% | -2.5 | -5.6%
CCCN(CC(=O)Nc1ccccc1OC)C(=O)c1ccc2[nH]c3c(c2c1)CC(C)CC3 (stereo unspecified) | 2.1% | 23.1µM* | ? | -91.8% | -5.0 | 8.6%
CCOc1ccc(NC(=O)CC2Nc3cccc4cccc(c34)NC2=O)cc1 (stereo unspecified) | 7.6% | -5.0% | -14.9% | / | / | /
Cn1c(SCc2ccccc2[N+](=O)[O-])nnc1-c1cccnc1 | 2.8% | ? | 2.6% | 11.2µM* | -1.4 | ?
Cc1ccc(S(=O)(=O)N2C[C@@H]3[C@H]4CC[C@H](C4)[C@@H]3[C@@H](C)[C@H]2c2ccco2)cc1 | 4.7% | 20.6µM* | 15.4% | -28.3% | -0.9 | 11.0%
O=C(CN1C(=O)COc2ccc(S(=O)(=O)Nc3ccccc3)cc21)NCc1ccccc1Cl | 3.8% | 14.7% | -14.6% | -5.0% | / | /
COc1cccc(NC(=O)COc2ccc(C(=S)N3CCN(C)CC3)cc2OC)c1 | 0.4% | 13µM* | -4.4% | -25.7% | -2.5 | -11.3%
CCCCN1C(=O)C(O)(CC(=O)c2ccc(C)cc2C)c2cc(Br)ccc21 (stereo unspecified) | -1.4% | 25.9µM* | ? | / | / | /
O=C(c1ccc2n[nH]nc2c1)N1CCN(c2ccc(C(F)(F)F)cn2)CC1 | 0.0% | 14.6µM* | -12.2% | -31.4% | 0.7 | -4.3%
O=S1(=O)N=C(Oc2ccc3ccccc3c2)c2ccccc21 | / | 0.7% | -5.8% | / | / | /
CCOC(=O)c1cccc(NC(=O)c2ccc(N(C)C)cc2)c1 | -1.1% | 16.4µM* | -6.2% | -43.5% | 0.4 | ?
Cc1ccc(/C=C2/NC(=O)N(c3ccccc3)C2=O)o1 | 19.5% | 13.5% | / | 7.94µM* | -3.0 | 14.2%
O=c1cc(-c2ccccc2)oc2cc(O)cc(O)c12 | ? | 9.6% | -5.2% | ? | -0.7 | /
Cc1csc(SCC(=O)Nc2sccc2C(N)=O)n1 | 0.4% | 3.1% | -3.0% | 6.31µM* | -0.3 | 4.1%
C=C1C=C(C)n2ncc(C(=O)Nc3ccc(NC(C)=O)c(Cl)c3)c2N1 | / | / | / | 1.5% | / | /
N#C/C(=C\c1ccccc1)C(=O)Nc1ccccn1 | 3.4% | 12.5% | -3.1% | -14.9% | 0.1 | 2.0%
COc1cccc(CNC(=O)c2cc3c(=O)n(Cc4cccnc4)ccc3nc2C)c1 | 6.4% | ? | 4.8% | / | / | /
COc1ccc(C2C(=O)N(C3CCCCCC3)CC(=O)N2CCC2=CCCCC2)cc1 (stereo unspecified) | -1.4% | / | -2.0% | / | / | /
